Most compounds without a hit are left out; they make up all but 6.2% or so of the library.
Mot1-301 SUMO = blocks SUMOylation pathway, rescuing yeast Mot1-301 growth. growth rescue, % at 18.8 µM. AID 2716. S. cerevisiae Mot1-301 growth rescue, ATP luminescence, 38.5C; percent above DMSO median, 100 means doubled. 1% of 320,000 active;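 active = every valid replicate shows activation above 250% relative to neutral control wells; inactive = the rest, any valid replicate at or below 250%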;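 also: OY570 slx delta 5 strain wells were the positive control but not used for scaling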
Cardio protect = protects H9c2 cardiomyocytes from peroxide injury; H2O2 injury protection, ATPLite, 2 h; protection from H2O2 cell death, % at 20 µM; 0.63% of 360,000 active; AID 588492;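 active = compounds giving at least 50% protection of heart cells from peroxide-induced death in the single-dose screen, raw or plate-pattern-corrected value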;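 also: 0% = DMSO wells with peroxide and 100% = DMSO wells without peroxide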
NTR1 ag = agonists of human neurotensin receptor NTR1; NTR1-U2OS beta-arrestin-GFP spot imaging, agonist mode; activation, % at 20 µM; 0.17% of 330,000 active; AID 493036;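 active = activation at or above 40% of the spot to cytoplasm intensity ratio, with at least 20 cells analyzed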;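 also: 0% = DMSO without peptide and 100% = 100 nM NTR1 peptide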
Target sequence (P30989 whole entry, looked up): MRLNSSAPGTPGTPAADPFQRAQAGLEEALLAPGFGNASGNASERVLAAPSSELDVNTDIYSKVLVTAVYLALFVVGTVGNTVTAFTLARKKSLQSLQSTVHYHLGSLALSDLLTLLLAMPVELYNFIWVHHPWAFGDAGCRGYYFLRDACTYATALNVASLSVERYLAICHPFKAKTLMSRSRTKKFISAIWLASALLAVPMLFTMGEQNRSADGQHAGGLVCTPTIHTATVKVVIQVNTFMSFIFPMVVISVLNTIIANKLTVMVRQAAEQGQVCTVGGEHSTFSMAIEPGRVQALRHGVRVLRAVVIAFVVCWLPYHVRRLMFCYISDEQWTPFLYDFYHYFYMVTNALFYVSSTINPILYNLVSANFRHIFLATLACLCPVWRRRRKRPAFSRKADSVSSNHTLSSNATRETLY
AHR activator = activators of human aryl hydrocarbon receptor; activation, % at 5 µM; P35869; 2.5% of 320,000 active; AHR-responsive luciferase reporter cells, luminescence; in the data active = activation above about 47%;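 also: 0% = vehicle wells and 100% = reference agonist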
NR3A LBD binder = modulators (binders) of human NR3A ligand-binding domain | NR3A LBD differential scanning fluorimetry, Tm shift; 0% = protein alone, 100% = glycine-bound protein | Tm shift relative to glycine control, % at 25 µM | 2.5% of 340,000 active | AID 1259313;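 active = melting temperature shift of at least 10% of the positive control shift, at one fixed dose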
AI-2 QS mod = modulates the Vibrio harveyi AI-2 quorum sensing system. Vibrio harveyi JMH597 AI-2 luminescence/OD600 ratio, 9 h; active compounds read low; strain lacks LuxN and CqsS sensors; 0 = neutral-control median. 0.4% of 300,000 active. activity change, % at 7.5 µM; in the data active = activity change below about -75%, passing the limit was not always enough;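 also: luminescence divided by OD600 gain over 9 h not by final OD600 alone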
The depositor's hits bear a star; / = no result shown.

SMILES	Mot1-301 SUMO	Cardio protect	NTR1 ag	AHR activator	NR3A LBD binder	AI-2 QS mod
CCC1CCCCN1C(=O)COc1ccc2c(c1)OCO2 (centres undefined)	-18	2	0	48*	-1	19
COc1ccc(S(=O)(=O)N2CC(O)CC2C(=O)OCc2nc3sc(C)c(C)c3c(=O)[nH]2)cc1 (centres undefined)	-13	79*	2	16	-3	18
COc1ccc(NC(=O)c2sc3nc(C)cc(C)c3c2N)cc1	4	-4	4	0	2	7
O=C1c2ccccc2NC(c2ccc(-c3cccc([N+](=O)[O-])c3)o2)N1O (centres undefined)	-10	56*	0	18	-5	41
CCOc1ccc(NC(=O)c2ccc(NS(=O)(=O)c3cccs3)cc2)cc1	6	-5	1	9	24*	/
Cc1nc(C)c(-c2ccc(SCc3ccccc3F)nn2)s1	-3	-4	2	-6	1	-2
Cc1ccccc1N/N=C/c1ccc(C#N)cc1	3	-5	-1	-6	18*	-1
N#Cc1ccc(N[C@@H]2CCN3C(=O)c4ccccc4[C@@H]3C[C@H]2O)cc1	/	11	1	/	-1	/
O=C(COC(=O)c1cc(S(=O)(=O)N2CCOCC2)ccc1O)Nc1cc(S(=O)(=O)N2CCCC2)ccc1Cl	352*	-1	0	0	-3	19
Cn1c(O)c(C2=c3ccccc3=NC2=O)[nH]c1=S	42	-4	6	61*	-1	17
CC(/C=N/NC(=O)c1nnn(-c2nonc2N)c1C(C)C)=C\c1ccccc1	8	-14	10	-3	27*	15
CCOC(=O)c1cc(NC(=O)c2cccnc2)ccc1N1CCOCC1	8	1	-1	27	1	-2
Cc1ccc(C)c(NC(=O)C(OC(=O)c2cnc(C)cn2)c2ccccc2)c1 (centres undefined)	4	4	0	70*	2	1
CC(NC(=O)c1ccccc1Cl)c1ccc(-n2ccnc2)cc1 (centres undefined)	-13	5	0	54*	1	20
Cc1ccc2nc(-c3ccc(NS(=O)(=O)c4ccc(F)c(F)c4)cc3)sc2c1	32	-19	/	6	36*	41
Cc1cc(O)c2c(c1)CC1C3CCC4CC(=O)CCC4(C)C3CC(=O)C21C (centres undefined)	/	-8	/	/	1	/
COc1ccc(N(C)C(=O)c2cnc(N3CCN(c4ncccn4)CC3)c3ccccc23)cc1	-15	-2	2	5	769*	5
COc1ccc(-c2cc(C(=O)N3CCN(c4ccccc4)CC3)c3ccccc3n2)cc1OC	-7	54*	5	77*	0	33
Cc1cc(N/N=C/c2ccc([N+](=O)[O-])o2)nc2ccccc12	-6	10	2	32	14*	54
COc1cc(OC)cc(C(=O)NNC(=O)C2CCCC2)c1	331*	-4	1	3	-2	19
O=C(NN1CCOCC1)c1ccccc1	18	8	0	-1	1	1
COc1ccc(CC(=O)Oc2ccc(Br)cc2F)cc1S(=O)(=O)N1CCOCC1	361	-5	4	11	2	13
C=CCOc1c(Br)cc(/C=N/n2c(CC)n[nH]c2=S)cc1Br	-8	-14	35	68*	-11	18
CC(=O)c1cccc(NC(=S)NC(=O)c2cncc(Br)c2)c1	-8	7	1	30	0	10
CCCCNC(=O)C1(N2C(=O)c3ccccc3C2=O)CCCC1	/	0	/	/	1	/
SMILES	Mot1-301 SUMO	Cardio protect	NTR1 ag	AHR activator	NR3A LBD binder	AI-2 QS mod
CC1Oc2cc3oc4c(O)c(O)ccc4c(=O)c3c(O)c2C1(C)C (centres undefined)	-18	-5	6	8	20*	215
O=c1[nH]cnc2c1ncn2C1OC(CO)CC1F (centres undefined)	/	5	/	/	/	/
O=[N+]([O-])c1ccc(/C=N/Nc2ncc(-c3ccccc3)cn2)cc1	/	0	0	/	-1	14
O=C(CN1CCN(c2ccccn2)CC1)Nc1ccc([N+](=O)[O-])cc1C(=O)Nc1ccccc1F	1	63*	12	48*	-1	20
CCCc1ncc(C(O)c2cccc3ccccc23)n1C (centres undefined)	-7	6	2	-2	12*	5
O=C(COc1ccc(Cl)cc1)NNC(=O)c1ccccc1C(=O)O	2	2	1	/	-2	9
Nc1cc(Cl)nc(N/N=C/c2ccccc2[N+](=O)[O-])n1	-11	21	-2	52*	2	24
CCCCCCSc1ccc([C@H]2N[C@@](Cc3ccccc3)(C(=O)OC)[C@H]3C(=O)N(C)C(=O)[C@@H]23)cc1	-6	77*	8	3	-8	21
Cc1ccc(Nc2nc(C)nc3c2oc2ccccc23)cc1	-4	-3	7	61*	-3	2
CCCC(=O)Nc1ccc2c(c1)c1ccccc1n2CC	15	-3	2	69*	0	23
CC(=O)C1=C(c2ccccc2)NC(=O)NC1c1cccs1 (centres undefined)	-15	-3	2	-1	1	8
CCOc1cc(NC(=O)C(C)C)c(OCC)cc1NC(=O)Nc1ccccc1	-14	7	1	22	0	-2
Cc1c(C(=O)NCc2ccccc2)sc(=O)n1Cc1ccccc1F	/	-4	/	/	/	/
O=[N+]([O-])c1cccc(C=NNc2ccccc2)c1	/	-11	/	/	34*	/
CC(C)CCCCCCNC(=S)Nc1ccc(S(=O)(=O)N2CCOCC2)cc1	-8	-10	17	-1	27*	12
COc1ccc(OC)c(/C=N/NC(=O)CCc2c(C)n[nH]c2C)c1	-12	-1	-1	39	0	12
Nc1nonc1-n1nnc(C(=O)N/N=C/c2cccs2)c1CSc1ccccc1	-7	2	4	1	37*	37
Cc1noc(C(=O)Nc2cc(Cl)ccc2O)c1Cl	-18	-14	-1	56*	-15	1
O=C(O)c1cc(-c2cccc([N+](=O)[O-])c2)nc2ccccc12	13	-5	-1	6	0	17
Cc1c(NC(=O)N(C)c2ccccc2)c(=O)n(-c2ccccc2)n1C	7	-4	-1	1	0	15
COc1ccccc1CNC(=O)COC(=O)c1cccc(S(=O)(=O)N2CCOCC2)c1	-23	3	0	0	-3	35
O=C1[C@H]2[C@@H](c3ccccc3)N[C@]3(CCCN(Cc4ccc(Br)cc4)C3=O)[C@H]2C(=O)N1Cc1ccccc1	/	22	/	/	/	/
Cc1ccc(N(Cc2ccc(C(=O)NCCSc3ccccn3)cc2)S(C)(=O)=O)cc1C	-9	35	0	7	2	16
CC(=O)N1CCn2c3c(c4cc(C)ccc42)CCCC31 (centres undefined)	-8	-2	0	35	-1	6
S=c1[nH]c2cc(Cl)ccc2s1	28	-10	0	9	-3	-78*

Screening results as filed in PubChem BioAssay.
